Most compounds without a hit are left out; they make up all but 3.4% or so of the library.
PLCg1 inh: blocks human PLC-gamma1 enzyme activity. inhibition, % at 12.2 µM. 0.84% of 370,000 active. purified PLC-gamma1, fluorogenic substrate, fluorescence. AID 720700; in the data active means inhibition above about 9.5%
ADAM10 inh: inhibits human ADAM10 | O14672 | recombinant ADAM10, EDANS/DABCYL FRET peptide cleavage, 3 h | inhibition, % at 7 µM | 0.62% of 370,000 active;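 active means inhibition above a per-campaign cutoff equal to the mean of compounds falling between control-based bounds plus 3 SD, cut at about 20% in these data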
HGIII-sPLA2 inh: Inhibits HGIII-sPLA2 liposome hydrolysis, primary screen. inhibition, % at 12.2 µM. 0.56% of 370,000 active. QFRET BODIPY PC-A2 liposome hydrolysis, fluorescence;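 active means inhibition above mean plus 3 SD of compounds lying within the high and low control bounds, cut at about 19% in these data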
Target sequence (Q9NZ20 whole entry, looked up): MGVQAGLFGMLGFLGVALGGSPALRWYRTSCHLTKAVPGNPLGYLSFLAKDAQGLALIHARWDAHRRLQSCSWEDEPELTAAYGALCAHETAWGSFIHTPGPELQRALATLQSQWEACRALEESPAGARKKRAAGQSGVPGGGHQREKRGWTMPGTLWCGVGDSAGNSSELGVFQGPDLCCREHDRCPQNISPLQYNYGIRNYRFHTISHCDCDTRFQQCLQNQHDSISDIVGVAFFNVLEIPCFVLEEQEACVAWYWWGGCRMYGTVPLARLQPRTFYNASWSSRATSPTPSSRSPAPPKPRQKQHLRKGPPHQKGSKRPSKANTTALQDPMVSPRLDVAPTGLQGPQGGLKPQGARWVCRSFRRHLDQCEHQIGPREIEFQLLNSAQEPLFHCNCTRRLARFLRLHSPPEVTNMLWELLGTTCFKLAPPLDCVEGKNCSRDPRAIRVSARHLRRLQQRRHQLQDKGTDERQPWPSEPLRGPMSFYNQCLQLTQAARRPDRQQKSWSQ
ADAM17 inh: ADAM17 inhibition, QFRET primary screen | AID 720648 | inhibition, % at 6.95 µM | P78536 | 0.83% of 370,000 active | recombinant ADAM17, EDANS/DABCYL FRET peptide cleavage;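 active means inhibition above the mean of compounds lying between control limits plus 3 SD, set per campaign, cut at about 8.5% in these data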
proKLK7 act: proKLK7 (human) activation, primary screen; P49862; purified proKLK7, EDANS-DABCYL substrate fluorescence; 100% is mature enzyme control, 0% vehicle; activation, % at 7 µM; 0.9% of 370,000 active; AID 652039;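 active means activation above the mean of all tested compounds plus 3 SD, computed per campaign excluding outliers beyond control limits, cut at about 13% in these data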
PLCb3 inh: inhibitors of human phospholipase C beta3; inhibition, % at 12.2 µM; Purified PLC-beta3, fluorogenic substrate, fluorescence; 0.18% of 370,000 active; Q01970; in the data active means inhibition above about 11%
proKLK7 act conf: confirmation of human kallikrein-7 zymogen activators; shares compounds with proKLK7 act; purified proKLK7, EDANS-DABCYL substrate fluorescence; scaled: vehicle 0, mature enzyme 100; activation, % at 7 µM; 68% of 3,200 active;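 active means activation, as change over the incubation, above the mean of all tested compounds plus 3 SD, cut at about 13% in these data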
EDANS-DABCYL int: counter-screen for kallikrein-7 activators: EDANS-DABCYL optical interference | shares compounds with proKLK7 act | EDANS-DABCYL substrate fluorescence interference, no enzyme, 4 h; solvent 0%, active enzyme control 100% | activation, % at 7 µM | 80% of 3,200 active | AID 686952;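 active means activation above the all-compound mean plus 3 SD, ignoring values outside control-based bounds, cut at about 4.8% in these data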;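 further: value is the 4 h activation minus the activation read at time zero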
K7 EDANS ctr: optically interferes with EDANS-DABCYL fluorescence, kallikrein-7 activator counter-screen | shares compounds with proKLK7 act | 20% of 250 active | EC50, µM | EDANS-DABCYL peptide fluorescence interference, no enzyme;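 active means compounds that raise the fluorescence signal in this interference counterscreen, with EC50 at or below 10 µM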;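 further: intact quenched peptide substrate alone read at 355 nm excitation and 520 nm emission; signal is fluorescence gain from T0 to T4 after four hours at room temperature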
A number is an active result; 0 = inactive; - = no result given.

SMILES	PLCg1 inh	ADAM10 inh	HGIII-sPLA2 inh	ADAM17 inh	proKLK7 act	PLCb3 inh	proKLK7 act conf	EDANS-DABCYL int	others
COC(=O)[C@]12C[C@H](CC(=O)NCCCN3CCCC3=O)C(=O)N(Cc3ccc(Cl)cc3Cl)C1=C[C@H](C(C)(C)C)O[C@@H]2C	0	0	0	0	0	0	-	-
COc1ccc(-c2cc3ccc(OC(C)C(=O)O)cc3oc2=O)cc1 (stereo not given)	0	0	0	0	70.2	0	70.1	67.8
CCOc1ccc2nc3sc(C(=O)N4CCOCC4)c(N)c3cc2c1	0	0	0	0	13.0	0	0	6.6
CCCCCC(=O)Nc1ccc(S(=O)(=O)Nc2cc(OC)nc(OC)n2)cc1	0	0	0	0	0	0	-	-
O=C(Nc1sc2c(c1C(=O)NCCCO)CCCC2)c1ccccc1	0	0	0	0	0	0	-	-
COC(=O)c1ccc(N2C(c3cc(OC)cc(OC)c3)=Cc3ccc(-c4cccnc4)cc3C2CC(=O)C2CC2)cc1 (stereo not given)	0	0	0	0	62	0	29	0	K7 EDANS ctr=0
COCCn1nnnc1CN(Cc1cc2cc(OC)c(OC)cc2[nH]c1=O)C1CCCC1	0	0	0	0	18	0	0	0
CCOC(=O)[C@@]12CCCC3=C1N(CCC3)C(=O)[C@H]2CC(=O)NCc1ccc(OC)c(OC)c1	0	0	0	0	0	0	-	-
COCC(=O)N(C)c1nnc(-c2cnc(C)cn2)s1	0	0	0	0	17	0	70	81
CC(=O)Nc1ccc(C2Nc3ccccc3C(=O)N2C2CCCCC2)cc1 (stereo not given)	0	0	0	0	13	0	30	26	K7 EDANS ctr=0
CCCCN(CC)CCNC(=O)CCC(=O)Nc1ccc2nc(N3CCN(C)CC3)cc(C)c2c1	0	0	0	0	78.3	0	106.5	115.0
CCN(c1ccc(OC)cc1)S(=O)(=O)N1CCCC(C(=O)NCc2ccccc2Br)C1 (stereo not given)	0	0	0	0	0	0	-	-
O=C(NC1CCCCN(Cc2cccc(C(F)(F)F)c2)C1=O)c1c(F)cccc1F (stereo not given)	0	0	0	0	0	0	-	-
O=C1NC(c2ccc(Br)cc2)Nc2ccccc21 (stereo not given)	0	0	0	0	14	0	21	15	K7 EDANS ctr=0
Cc1cc(C)c2cc3c(N)c(C(=O)N4CCOCC4)sc3nc2c1	0	0	0	0	18.6	0	0	0
COc1ccc(/C=N/NC(=O)c2nnn(-c3nonc3N)c2-c2cccs2)c(OC)c1	0	0	0	0	68	0	0	0
O=C(Nc1nncs1)C12CC3CC(CC(C3)C1)C2	0	0	0	0	0	0	-	-
COc1ccc(S(=O)(=O)N2CCC(c3nc4ccccc4o3)CC2)c(OC)c1	0	0	0	0	0	0	-	-
O=C(c1cccc(C(F)(F)F)c1)N1CC[C@H]2[C@H](CCCN2Cc2ccc(F)cc2)C1	0	0	0	0	0	0	-	-
CC(C)C(=O)Nc1cccc(NC(=O)c2cc3ccccc3o2)c1	0	0	0	0	0	0	-	-
O=C(c1cc2c(=O)n3ccccc3nc2s1)N1CCOCC1	0	0	0	0	17.3	0	68.4	68.3
Cc1c(Br)c(=O)oc2c(Br)c(O)ccc12	0	0	0	0	26	0	15	25
CC1=C(C(=O)OCc2ccccc2)C(c2ccccc2OS(=O)(=O)c2ccc([N+](=O)[O-])cc2)NC(=O)N1CCCC(=O)O (stereo not given)	0	0	0	0	0	0	-	-
Cc1cc(C)c2c(N)c(C(=O)Nc3ccccc3F)sc2n1	0	0	0	0	23	0	0	0
COc1ccc(C(=O)Nc2ccc3c(c2)C(=O)N(C)[C@H]2CC[C@H](CC(=O)NCC4CC4)O[C@@H]2CO3)cc1	0	0	0	0	0	0	-	-
SMILES	PLCg1 inh	ADAM10 inh	HGIII-sPLA2 inh	ADAM17 inh	proKLK7 act	PLCb3 inh	proKLK7 act conf	EDANS-DABCYL int	others
Cc1cc(=O)n(C)c2ccccc12	0	0	0	0	0	0	-	-
CCC1CCCCN1Cc1c(O)ccc2c(=O)c(-c3ccccc3)coc12 (stereo not given)	0	0	0	0	38	0	55	33
Nc1[nH]c(C(=O)c2ccc(Br)cc2)c(-c2ccncc2)c1C(=O)NCCc1c[nH]c2ccccc12	0	0	0	0	0	0	-	-
CN(C(=O)COC(=O)c1ccccc1NCCO)C1CCS(=O)(=O)C1 (stereo not given)	0	0	0	0	14	0	40	42
COc1ccc2cc3cc(C(=O)Nc4cc(OC)c(OC)c(OC)c4)oc3nc2c1	0	0	0	0	0	0	-	-
CCCC/C=C1/C(c2ccccc2)N(Cc2ccc(OC)cc2OC)C2=NC(c3ccccc3)CC(=O)N21 (stereo not given)	0	0	0	0	-	0	-	-
O=C(O)c1cc(N=Nc2c(O)ccc3ccccc23)cc(C(=O)O)c1	0	0	0	0	0	0	-	-
CCc1c(C)nc(SCC(N)=O)c(C#N)c1C	0	0	0	0	0	0	-	-
COc1ccc(NC(=O)c2cc(-c3ccc(F)cc3OC(C)C)n[nH]2)c(OC)c1	0	0	0	0	0	0	-	-
CCN1CC(CN(C)Cc2cn(-c3cccc(C)c3)nc2-c2cccc(F)c2)CC1=O (stereo not given)	0	0	0	0	17	0	0	0
COc1ccc(NC(=O)c2ccc(NC(=O)CSc3nc(N)cc(=O)[nH]3)cc2)cc1	0	0	0	0	23	0	17	14	K7 EDANS ctr=0
CC(=O)Oc1ccc(-c2cc3ccc(OC(C)=O)cc3oc2=O)cc1	0	0	0	0	225.4	0	450.6	412.1
COc1ccc(CN[C@@H]2CC[C@@]34CCCN3C(=O)CCC[C@H]4C2)cc1	0	0	0	0	-	0	-	-
CCOC(=O)NC(=O)CSc1nc(C)cc(C)c1C#N	0	0	0	0	98.9	0	90.9	98.6
CN(C)c1cccc(C(=O)NNC(=S)NC2CCCC2)c1	0	0	0	0	0	0	-	-
C=CCn1c(=NC(=O)c2ccc(S(=O)(=O)N3CCc4ccccc4C3)cc2)sc2cc(S(N)(=O)=O)ccc21	0	0	0	0	65.8	0	70.4	0	K7 EDANS ctr=0
CC(C)C(=O)OCCCN1CCC2(CCC(c3ccccc3)CC2)C1=O (stereo not given)	0	0	0	0	0	0	-	-
CCC(=O)NNc1nc2c(C)cccc2s1	0	0	0	0	0	0	-	-
Cc1cc(-c2nc3ccccc3s2)ccc1N	0	0	0	0	40.6	0	0	0
CC1CN(c2ccccc2)c2nc3c(c(=O)[nH]c(=O)n3C)n2C1 (stereo not given)	0	0	0	0	0	0	-	-
O=C1c2cccnc2C(=O)N1Cc1ccccc1	0	0	0	0	0	0	-	-
CCCCc1cc(=O)oc2cc(C)cc(OC(C)C(=O)O)c12 (stereo not given)	0	0	0	0	20	0	31	33
COc1cc2cncc(Cc3ccccc3)c2cc1O	0	0	0	0	22	0	17	21

Bioassay records from PubChem BioAssay.
